# The supplement of paper PMC12282887
# ± gives the standard deviation of the averaged measurements.
# How the values were obtained:
# Assay in all cases: promoter activity interaction Z-score (Lux/OD deviation from empty-vector control); higher = stronger promoter induction by the compound
# [1] = tested on: E. coli BW25113 acrABp lux reporter
# In short: (§1)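 Every compound was given at four 1:2 dilutions, in biological duplicates, to E. coli BW25113 carrying low-copy luxCDABE promoter reporters in wild-type or single-gene deletion backgrounds. Growth in 40 µl LB Lennox in 384-well plates at 37°C was followed by OD600 and luminescence readings every 30 min for 12 h, integrated over 0–8 h for wild type and 1–9 h for deletion strains, with wells below 10% of the median growth value excluded. Scores are Z-transformed residuals of growth-normalised luminescence fitted against a control.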
# [2] = tested on: E. coli BW25113 micFp lux reporter
# In short: as §1
# [3] = tested on: E. coli BW25113 ompFp lux reporter
# In short: as §1
# [4] = 35.6 µg/ml, genetic background: wild type
# [5] = 35.6 µg/ml, genetic background: ΔmarA
# [6] = 35.6 µg/ml, genetic background: Δrob
# [7] = 35.6 µg/ml, genetic background: ΔsoxS
# [8] = 71.1 µg/ml, genetic background: wild type
# [9] = 71.1 µg/ml, genetic background: ΔmarA
# [10] = 71.1 µg/ml, genetic background: Δrob
# [11] = 71.1 µg/ml, genetic background: ΔsoxS
# [12] = 142.3 µg/ml, genetic background: wild type
# [13] = 142.3 µg/ml, genetic background: ΔmarA
# [14] = 142.3 µg/ml, genetic background: Δrob
# [15] = 142.3 µg/ml, genetic background: ΔsoxS
# [16] = 284.5 µg/ml, genetic background: wild type
# [17] = 284.5 µg/ml, genetic background: ΔmarA
# [18] = 284.5 µg/ml, genetic background: Δrob
# [19] = 284.5 µg/ml, genetic background: ΔsoxS
compound,measurement,setting,value
CC[C@H](C)[C@H](N)C1=N[C@H](C(=O)N[C@@H](CC(C)C)C(=O)N[C@H](CCC(=O)O)C(=O)N[C@H](C(=O)N[C@H]2CCCCNC(=O)[C@H](CC(N)=O)NC(=O)[C@@H](CC(=O)O)NC(=O)[C@H](Cc3cnc[nH]3)NC(=O)[C@@H](Cc3ccccc3)NC(=O)[C@H]([C@@H](C)CC)NC(=O)[C@@H](CCCN)NC2=O)[C@@H](C)CC)CS1 [Bacitracin],promoter activity interaction Z-score,[1]; [4],0.238 ± 0.011
same,promoter activity interaction Z-score,[1]; [5],0.0967 ± 0.69
same,promoter activity interaction Z-score,[1]; [6],0.103 ± 0.11
same,promoter activity interaction Z-score,[1]; [7],-0.486 ± 0.28
same,promoter activity interaction Z-score,[1]; [8],-0.189 ± 0.25
same,promoter activity interaction Z-score,[1]; [9],-0.152 ± 0.45
same,promoter activity interaction Z-score,[1]; [10],-0.3 ± 0.21
same,promoter activity interaction Z-score,[1]; [11],-0.354 ± 0.56
same,promoter activity interaction Z-score,[1]; [12],-0.563 ± 0.27
same,promoter activity interaction Z-score,[1]; [13],0.111 ± 0.27
same,promoter activity interaction Z-score,[1]; [14],-0.64 ± 0.089
same,promoter activity interaction Z-score,[1]; [15],-0.484 ± 0.29
same,promoter activity interaction Z-score,[1]; [16],-0.416 ± 0.21
same,promoter activity interaction Z-score,[1]; [17],-0.491 ± 0.073
same,promoter activity interaction Z-score,[1]; [18],-0.296 ± 0.36
same,promoter activity interaction Z-score,[1]; [19],0.474 ± 0.51
same,promoter activity interaction Z-score,[2]; [4],-0.0989 ± 0.035
same,promoter activity interaction Z-score,[2]; [5],-0.0164 ± 0.05
same,promoter activity interaction Z-score,[2]; [6],0.0475 ± 0.15
same,promoter activity interaction Z-score,[2]; [7],-0.478 ± 0.18
same,promoter activity interaction Z-score,[2]; [8],-0.268 ± 0.032
same,promoter activity interaction Z-score,[2]; [9],-0.0396 ± 0.049
same,promoter activity interaction Z-score,[2]; [10],-0.239 ± 0.028
same,promoter activity interaction Z-score,[2]; [11],-0.278 ± 0.083
same,promoter activity interaction Z-score,[2]; [12],-0.506 ± 0.083
same,promoter activity interaction Z-score,[2]; [13],-0.139 ± 0.089
same,promoter activity interaction Z-score,[2]; [14],-0.177 ± 0.087
same,promoter activity interaction Z-score,[2]; [15],-0.0874 ± 0.23
same,promoter activity interaction Z-score,[2]; [16],0.124 ± 0.091
same,promoter activity interaction Z-score,[2]; [17],-0.167 ± 0.014
same,promoter activity interaction Z-score,[2]; [18],-0.188 ± 0.095
same,promoter activity interaction Z-score,[2]; [19],0.2 ± 0.17
same,promoter activity interaction Z-score,[3]; [4],0.637 ± 0.23
same,promoter activity interaction Z-score,[3]; [5],0.358 ± 0.11
same,promoter activity interaction Z-score,[3]; [6],0.253 ± 0.87
same,promoter activity interaction Z-score,[3]; [7],-0.738 ± 0.32
same,promoter activity interaction Z-score,[3]; [8],0.389 ± 0.42
same,promoter activity interaction Z-score,[3]; [9],0.103 ± 0.39
same,promoter activity interaction Z-score,[3]; [10],-0.153 ± 0.32
same,promoter activity interaction Z-score,[3]; [11],-0.256 ± 0.011
same,promoter activity interaction Z-score,[3]; [12],-0.463 ± 0.37
same,promoter activity interaction Z-score,[3]; [13],0.405 ± 1.2
same,promoter activity interaction Z-score,[3]; [14],-0.823 ± 0.087
same,promoter activity interaction Z-score,[3]; [15],0.0137 ± 0.45
same,promoter activity interaction Z-score,[3]; [16],1.52
same,promoter activity interaction Z-score,[3]; [17],0.962 ± 0.71
same,promoter activity interaction Z-score,[3]; [18],1.05 ± 1.1
same,promoter activity interaction Z-score,[3]; [19],1.9 ± 0.51
